Compound activity: PubChem, several laboratories
Most compounds without a hit are left out; they make up all but 4.2% or so of the library.
NALP3 yeast inh: NALP3 inhibition in yeast; Yeast reconstituted NLRP3/ASC/caspase-1, beta-gal luminescence, 24 h; inhibition, % at 10 µM; 330,000 compounds, 0.39% hits;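 active = inhibition of 50% or more; inactive = inhibition below 50%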;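 also: plate controls were induced DMSO wells for no effect and uninduced yeast grown without galactose for full effect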
tim23-1 inh: tim23-1 yeast growth inhibition; S. cerevisiae tim23-1 growth, BacTiter-Glo luminescence, 24 h; AID 463212; 330,000 compounds, 1.3% hits; inhibition, % at 20 µM;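 active = growth inhibition of the mutant yeast at or above 50%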;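 also: temperature-sensitive mutant grown at 25 °C; plate controls were DMSO-treated mutant yeast for no effect and medium wells lacking yeast for full effect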
TIM10 inh: growth inhibitors of TIM10 yeast strain. S. cerevisiae TIM10 strain growth, BacTiter-Glo luminescence, 24 h. inhibition, % at 10 µM. 330,000 compounds, 1.4% hits. AID 463195;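 active = inhibition of 40% or more at the single tested concentration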;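 also: wild-type TIM10 isogenic control strain grown at permissive 25 °C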
tim10-1 inh: tim10-1 yeast growth inhibition; S. cerevisiae tim10-1 ts strain growth, BacTiter-Glo, 24 h; inhibition, % at 20 µM; 330,000 compounds, 2.2% hits; AID 463190;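 active = inhibition of at least 40%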;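 also: mutant grown at 25 °C; 0% = DMSO wells with yeast and 100% = wells holding no yeast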
NALP1 yeast inh: NALP1 inhibition; inhibition, % at 10 µM; S. cerevisiae NALP1/ASC/caspase-1 growth, X-gal OD620, 72 h; 280,000 compounds, 0.61% hits; in the data active = inhibition mostly above about 24%, no sharp cut-off; inactive = mostly below about 32%
V-ATPase pH: alters yeast V-ATPase proton transport; S. cerevisiae, pHLuorin cytosolic pH fluorescence; response, % at 10 µM; 350,000 compounds, 0.37% hits; in the data active = response mostly above about 7.3%, no sharp cut-off; inactive = mostly below about 5.4%; also: actives read high
* hit, by the source's call.

For COc1cccc(Oc2cn[nH]c2-c2ccc(OC)cc2O)c1 the results were NALP3 yeast inh 29.1, tim23-1 inh 40.6, TIM10 inh 18.6, tim10-1 inh -20.9, NALP1 yeast inh -8.8 and V-ATPase pH -2.0.
`C=C(C)C1CC=C(CN2CC(C)OC(C)C2)CC1` (stereo unspecified) gave NALP3 yeast inh -5.3, tim23-1 inh -10.4, TIM10 inh -10.8, tim10-1 inh -20.5, NALP1 yeast inh 40.7* and V-ATPase pH -1.1.
`O=C(O)CN(c1ccccn1)S(=O)(=O)c1ccccc1` gave NALP3 yeast inh 3.7, tim23-1 inh 28.8, TIM10 inh 15.5, tim10-1 inh 2.5, NALP1 yeast inh 43.2* and V-ATPase pH -1.1.
COc1ccc(N=C2S/C(=C\c3ccc(C)o3)C(=O)N2CC(C)C)cc1 was read as NALP3 yeast inh 14.2, tim23-1 inh -3.8, TIM10 inh -26.5, tim10-1 inh 5.1, NALP1 yeast inh 39.9* and V-ATPase pH -2.0.
Screening Cc1cccc(C)c1-n1nnnc1C(C)(C)N1CCN(N=O)CC1 returned NALP3 yeast inh -12.3, tim23-1 inh 11.9, TIM10 inh 1.6, tim10-1 inh 8.5, NALP1 yeast inh 37.4* and V-ATPase pH -8.3.
CC[n+]1c(/C=C/c2ccc(N(C)C)cc2)ccc2ccccc21 was read as NALP1 yeast inh 92.2* and V-ATPase pH -2.1.
`O=C(Oc1ccc(Cl)c2cccnc12)c1cccc([N+](=O)[O-])c1` gave NALP3 yeast inh -6.2, tim23-1 inh 29.1, TIM10 inh 1.4, tim10-1 inh 19.3, NALP1 yeast inh 58.2* and V-ATPase pH -1.1.
For COC(CNC(=O)CNC(=S)N(Cc1ccccc1)Cc1cccs1)OC the results were NALP3 yeast inh 8.8, tim23-1 inh 12.4, TIM10 inh -7.2, tim10-1 inh 15.6, NALP1 yeast inh -8.7 and V-ATPase pH -3.0.
Screening Cc1ccc(S(=O)(=O)N2C(=O)CCC2C(=O)NCc2ccco2)cc1 (stereo unspecified) returned NALP3 yeast inh -5.1, tim23-1 inh 10.2, TIM10 inh -22.0, tim10-1 inh 3.2, NALP1 yeast inh 40.3* and V-ATPase pH -2.1.
For CCCNC(=O)Nc1nc2ccccc2s1 the results were NALP3 yeast inh 10.0, tim23-1 inh 20.6, TIM10 inh -4.7, tim10-1 inh 2.2 and V-ATPase pH 3.4.
CC1=[N+]([O-])C(N2CCOCC2)C(O)(c2ccccc2)C1 (stereo unspecified) was read as NALP3 yeast inh 9.6, tim23-1 inh 6.6, TIM10 inh 2.8, tim10-1 inh 1.7, NALP1 yeast inh -24.1 and V-ATPase pH -1.4.
Screening Cc1ccc(NC(=O)NC(=O)CSc2nnc(-c3ccc(Cl)cc3Cl)n2N)c(C)c1 returned NALP3 yeast inh 16.6, tim23-1 inh 7.0, TIM10 inh 10.7, tim10-1 inh 17.8, NALP1 yeast inh 16.6 and V-ATPase pH 14.5*.
`N#Cc1nc(Cc2ccccc2)oc1NCc1cccnc1` gave NALP3 yeast inh 1.1, tim23-1 inh -4.3, TIM10 inh -9.3, tim10-1 inh -0.9, NALP1 yeast inh 4.0 and V-ATPase pH -3.9.
`Cc1cc(Nc2ccc(Cl)cc2)nc(NCc2ccccc2)n1` gave NALP3 yeast inh 26.1, tim23-1 inh 48.2, TIM10 inh 15.5, tim10-1 inh 24.5, NALP1 yeast inh 76.4* and V-ATPase pH 2.7.
`Cc1cc(C(=O)NCCC(c2ccccc2)c2ccccc2)c(C)o1` gave NALP3 yeast inh 22.8, tim23-1 inh -0.9, TIM10 inh 31.1, tim10-1 inh 25.2, NALP1 yeast inh 40.4* and V-ATPase pH -0.9.
`O=C(CCS(=O)(=O)c1ccc(Cl)cc1)N1CCN(c2ccccc2F)CC1` gave NALP3 yeast inh 19.2, tim23-1 inh 5.5, TIM10 inh -21.8, tim10-1 inh -4.6, NALP1 yeast inh 28.5* and V-ATPase pH -4.6.
CCc1cc2c(NCC(=O)O)ncnc2s1 was read as NALP3 yeast inh 1.2, tim23-1 inh 8.0, TIM10 inh 7.9, tim10-1 inh 6.8, NALP1 yeast inh 39.4* and V-ATPase pH 3.4.
Screening CC1CN(C(=O)/C=C/c2ccccc2Cl)CC(C)O1 (stereo unspecified) returned NALP3 yeast inh 30.4, tim23-1 inh 13.5, TIM10 inh 7.2, tim10-1 inh -5.0, NALP1 yeast inh 3.0 and V-ATPase pH -2.0.
Screening COc1ccc2cc(C(=O)N3CCCC(Nc4ccc(F)cc4)C3)n(C)c2c1 (stereo unspecified) returned NALP3 yeast inh 9.7, tim23-1 inh 30.2, TIM10 inh -0.9, tim10-1 inh 18.5, NALP1 yeast inh 34.9* and V-ATPase pH -1.9.
For C=CCn1c(-c2cccs2)nc2ccccc21 the results were NALP3 yeast inh 26.0, tim23-1 inh 10.3, TIM10 inh -13.8, tim10-1 inh 4.3, NALP1 yeast inh 24.6* and V-ATPase pH 4.4.
`CC(=O)c1ccc(OCC(=O)Nc2ccc3c(c2)CCC3)cc1` gave NALP3 yeast inh 7.8, tim23-1 inh -11.5, TIM10 inh -15.6, tim10-1 inh -72.4, NALP1 yeast inh 0.6 and V-ATPase pH -1.9.
COc1ccc(C(=O)NCC(=O)OCC(=O)c2ccc3c(c2)OCCO3)cc1 was read as NALP3 yeast inh 9.5, tim23-1 inh 1.7, TIM10 inh -3.3, tim10-1 inh -6.5, NALP1 yeast inh 35.8* and V-ATPase pH -3.2.
`CN(C)CCCN(Cc1ccccc1)C(=S)Nc1ccc(F)c(Cl)c1` gave NALP3 yeast inh 10.2, tim23-1 inh -3.0, TIM10 inh -4.0, tim10-1 inh 10.2, NALP1 yeast inh 33.4* and V-ATPase pH -0.5.
CC(=O)c1ccccc1Oc1nc(CN2CCOCC2)nc2scc(-c3cccs3)c12 was read as NALP3 yeast inh 10.4, tim23-1 inh 4.4, TIM10 inh 30.0, tim10-1 inh 27.9, NALP1 yeast inh -18.3 and V-ATPase pH -1.6.
For CC1Oc2ccccc2N(CC(=O)N2CCCC2)C1=O (stereo unspecified) the results were NALP3 yeast inh 8.1, tim23-1 inh 4.1, TIM10 inh 3.7, tim10-1 inh -2.4, NALP1 yeast inh 2.4 and V-ATPase pH 14.4*.
Screening Cc1ccc(C(=O)Nc2nnc(-c3ccc(C(C)(C)C)cc3)s2)cc1 returned NALP3 yeast inh 1.2, tim23-1 inh 10.5, TIM10 inh -0.7, tim10-1 inh 7.2, NALP1 yeast inh 20.7 and V-ATPase pH 0.6.
COc1cc2nc(N(CCCN(C)C)C(=O)c3ccc(S(=O)(=O)N4CCc5ccccc54)cc3)sc2cc1OC was read as NALP3 yeast inh 6.5, tim23-1 inh 13.9, TIM10 inh 1.0, tim10-1 inh 15.9 and V-ATPase pH 0.5.
`CC[n+]1ccc(/C=C/c2ccc(N(C)C)cc2)c2ccccc21` gave NALP1 yeast inh 44.6* and V-ATPase pH 3.1.
